Key:
Experiment in all cases: PBM binding z-score (relative to random genomic background probes); higher = stronger binding; sequences stand for … in GC…GCGATTGACAGCGTAGAATGAAGG
[1] = tested on: FXR:RXRa (NR concentration 270 nM, RXRa partner concentration 90 nM)
Summary of the method: (§1)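 For binding z-scores, the reference was random background probes on custom Agilent 4×180K protein-binding microarrays. These arrays were incubated 1 h with ligand-free nuclear receptor dimers in PBS pH 7.4, 2% milk, 0.02% Triton X-100, 1 mM DTT, 0.2 mg/mL BSA and 0.4 mg/ml salmon testes DNA. Fluorescence was scanned after antibody detection of each partner (one per run) and regression-normalized.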

[2] = tested on: LXRa:RXRa (NR concentration 270 nM, RXRa partner concentration 90 nM)
Summary of the method: as §1

[3] = tested on: LXRa homodimer (NR concentration 270 nM)
Summary of the method: as §1

[4] = tested on: LXRb:RXRa (NR concentration 270 nM, RXRa partner concentration 90 nM)
Summary of the method: as §1

[5] = tested on: LXRb homodimer (NR concentration 270 nM)
Summary of the method: as §1

[6] = tested on: PPARa:RXRa (NR concentration 270 nM, RXRa partner concentration 90 nM)
Summary of the method: as §1

[7] = tested on: PPARg:RXRa (NR concentration 180 nM, RXRa partner concentration 90 nM)
Summary of the method: as §1

[8] = tested on: PPARg:RXRa 270nM:90nM, anti-RXR (NR concentration 270 nM, RXRa partner concentration 90 nM)
Summary of the method: as §1

[9] = tested on: PPARg:RXRa 30nM:10nM, anti-RXR (NR concentration 30 nM, RXRa partner concentration 10 nM)
Summary of the method: as §1

[10] = tested on: PPARg:RXRa 90nM:30nM, anti-RXR (NR concentration 90 nM, RXRa partner concentration 30 nM)
Summary of the method: as §1

[11] = tested on: PPARg:RXRa DBDmut IVT, anti-RXR (DBD mutation: RXRa K156A/R161A, NR concentration 270 nM, RXRa partner concentration 90 nM)
Summary of the method: as §1

[12] = tested on: PPARg:RXRa IVT, anti-PPARg (NR concentration 270 nM, RXRa partner concentration 90 nM)
Summary of the method: as §1

[13] = tested on: PPARg DBDmut:RXRa IVT, anti-PPARg (DBD mutation: PPARg1 K132A/R137A, NR concentration 270 nM, RXRa partner concentration 90 nM)
Summary of the method: as §1

[14] = tested on: PPARg DBDmut IVT, anti-PPARg (DBD mutation: PPARg1 K132A/R137A, NR concentration 270 nM)
Summary of the method: as §1

[15] = tested on: PPARg homodimer (NR concentration 180 nM)
Summary of the method: as §1

[16] = tested on: PXR:RXRa (NR concentration 270 nM, RXRa partner concentration 90 nM)
Summary of the method: as §1

[17] = tested on: PXR homodimer (NR concentration 270 nM)
Summary of the method: as §1

[18] = tested on: RARa:RXR (NR concentration 270 nM, RXRa partner concentration 90 nM)
Summary of the method: as §1

[19] = tested on: RARa homodimer (NR concentration 270 nM)
Summary of the method: as §1

[20] = tested on: RARb:RXRa (NR concentration 270 nM, RXRa partner concentration 90 nM)
Summary of the method: as §1

Row | Sequence | PBM binding z-score [1] | PBM binding z-score [2] | PBM binding z-score [3] | PBM binding z-score [4] | PBM binding z-score [5] | PBM binding z-score [6] | PBM binding z-score [7] | PBM binding z-score [8] | PBM binding z-score [9] | PBM binding z-score [10] | PBM binding z-score [11] | PBM binding z-score [12] | PBM binding z-score [13] | PBM binding z-score [14] | PBM binding z-score [15] | PBM binding z-score [16] | PBM binding z-score [17] | PBM binding z-score [18] | PBM binding z-score [19] | PBM binding z-score [20]
1 | CCGACTGGGACATAAGGTTACCATAAGCCAGCCC | 0.338 | 2.04 | 0.14 | 0.621 | -0.915 | 1.21 | 1.61 | 2.59 | 0.545 | 1.96 | 1.57 | 0.909 | -1.05 | -1.68 | 0.314 | 0.0588 | -0.0723 | 0.922 | -0.0116 | 1.05
2 | CGTCAAAGTACAACTAAGGTAACGTAAAGCACGC | 0.707 | 0.122 | 0.142 | 0.219 | 0.198 | 0.548 | 0.918 | 0.504 | 0.132 | 0.467 | 0.337 | 0.863 | -0.144 | 0.398 | 0.606 | 0.34 | 0.247 | 2.1 | 0.546 | 1.34
3 | GCTAGTTGATCAGTAAAAGGTCACACACCGGTCG | 3.16 | 4.73 | 4.21 | 3.98 | 0.478 | 4.53 | 2.11 | 4.16 | 1.58 | 3.46 | 0.158 | 1.96 | 0.246 | 0.272 | 2.88 | 4.83 | 0.914 | 5.64 | 2.24 | 3.89
4 | GCGACTGGTGCATCAGCAGGTTACCATAACTTAA | -0.753 | -0.531 | -0.541 | -0.267 | -1.02 | -0.237 | -0.0578 | -0.215 | -0.641 | -0.986 | -0.556 | -0.572 | -1.07 | -0.356 | -0.496 | -0.248 | -0.653 | -0.046 | -1.22 | -0.228
5 | AGTACGAGGGCACGCTGAGTTGATAGCAGAGTAG | 0.909 | 0.941 | -0.408 | 0.078 | -0.497 | 1.63 | 1.26 | 0.976 | -0.181 | 0.652 | 2.66 | 2.52 | 0.166 | 0.462 | 0.0101 | 1.4 | 0.398 | 0.957 | -0.0662 | 2.64
6 | TCTAGTCGGTCACGGAGGTCACACACGACGGGTA | 4.64 | 4.8 | 4.58 | 3.54 | 0.882 | 4.58 | 5.07 | 4.97 | 3.86 | 4.54 | 4.17 | 5.71 | 2.36 | 0.492 | 3.93 | 4.93 | 2.24 | 5.02 | 1.39 | 4.56
7 | ACTATTAGCTGAGACGAGGGCAACCGATAGGTTG | 0.185 | -0.00873 | 0.0861 | 0.0453 | 0.238 | 0.0501 | 0.663 | 0.238 | -0.205 | 0.302 | -0.032 | 0.377 | -0.216 | -0.0358 | -0.21 | 0.33 | 0.536 | 0.226 | 0.488 | 0.935
8 | CAAACTAGGTGACAGAGGTCAAAGTCCGTGCGTA | 4.84 | 5.47 | 4.88 | 5 | 1.14 | 5.75 | 7.83 | 6.75 | 4.75 | 6.85 | 8 | 8.03 | 1.36 | 0.411 | 2.02 | 5.61 | 2.31 | 5.38 | 1.29 | 4.12
9 | CGAACTAGGTCAAGGACAGGGAATCTCCGCACGC | 3.17 | 2.12 | 0.324 | 1.32 | -0.364 | 4.52 | 7.01 | 6.26 | 3.78 | 5.95 | 8.32 | 7.95 | 1.81 | 0.477 | 3.11 | 1.05 | 0.302 | 2.12 | 0.471 | 4
10 | CAGCGTAGGTCAGGGCCAGTATAGGAGGAACGTT | 1.79 | 1.23 | -0.344 | 0.759 | -1.03 | 2.46 | 0.896 | 0.918 | -0.272 | 0.0961 | 0.838 | 1.03 | -0.58 | -1.66 | 0.304 | 0.605 | -0.644 | 1.04 | 0.00652 | 3.43
11 | GCAGACAGGTTAAACGCAGGTAACTCAGGGTGGC | 0.61 | 1.65 | -0.225 | 0.687 | -0.662 | 1.7 | 0.69 | 0.222 | -0.592 | -0.245 | 0.14 | -0.197 | -0.311 | -1.1 | -0.225 | 0.235 | -0.788 | 1.11 | -0.374 | 1.12
12 | CCTACTGGGCTAAAGGTCATTGATTCCAATGCTC | 4.68 | 4.85 | 4.14 | 4.48 | 0.6 | 6.09 | 11.2 | 9.38 | 9.13 | 10.4 | 4.37 | 6.31 | -0.17 | -0.112 | 4.02 | 4.97 | 1.35 | 5.44 | 0.872 | 4.26
13 | TCAATGAGGTTAAAGATCAGGGAACGTGGCGTCG | 3.28 | 2.48 | -0.228 | 1.66 | 0.0519 | 4.25 | 5.03 | 5.65 | 5.03 | 5.65 | 2.63 | 2.57 | 0.383 | 0.398 | 0.433 | 1.83 | -0.0283 | 3.15 | 0.278 | 2.04
14 | GCGACTGGGGCATCAGCAGTTTACCATAACTTAA | -0.0811 | -0.328 | -0.256 | 0.505 | -0.674 | 0.605 | 0.756 | 1.18 | -0.193 | 0.414 | 3.71 | 2.93 | -0.206 | 0.0271 | 0.458 | 0.227 | 0.14 | 0.0655 | 0.0729 | 0.388

Source: the supplement of paper PMC6555819
